# Experimental data as given in PubChem BioAssay AID463082 (The Scripps Research Institute Molecular Screening Center, 2010).
# Hit rate of the full screen: of about 330,000 compounds, about 4,900 (1.5%) were called active. The sample holds actives, similar compounds and a random draw of the others, so the mix is not that of the screen.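 Rule for the calls: active = inhibition above the mean inhibition across the screen plus 3 SD (cut at about 25% in these data); inactive = the rest.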
# Biological target: Platelet-activating factor acetylhydrolase (Homo sapiens) (UniProt Q13093)
# Assay: inhibition of plasma PAF acetylhydrolase – biochemical, fluorescence polarization, human, primary screen (AID 463082);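 note: inhibitors block binding of the rhodamine activity-based probe so polarization drops; 0% = enzyme with DMSO and 100% = wells lacking pPAFAH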
# Settings: recombinant pPAFAH, FP-rhodamine probe fluorescence polarization; at 3.39 µM; active compounds read high
# Platelet-activating factor acetylhydrolase (Homo sapiens), sequence (Q13093 whole entry, looked up): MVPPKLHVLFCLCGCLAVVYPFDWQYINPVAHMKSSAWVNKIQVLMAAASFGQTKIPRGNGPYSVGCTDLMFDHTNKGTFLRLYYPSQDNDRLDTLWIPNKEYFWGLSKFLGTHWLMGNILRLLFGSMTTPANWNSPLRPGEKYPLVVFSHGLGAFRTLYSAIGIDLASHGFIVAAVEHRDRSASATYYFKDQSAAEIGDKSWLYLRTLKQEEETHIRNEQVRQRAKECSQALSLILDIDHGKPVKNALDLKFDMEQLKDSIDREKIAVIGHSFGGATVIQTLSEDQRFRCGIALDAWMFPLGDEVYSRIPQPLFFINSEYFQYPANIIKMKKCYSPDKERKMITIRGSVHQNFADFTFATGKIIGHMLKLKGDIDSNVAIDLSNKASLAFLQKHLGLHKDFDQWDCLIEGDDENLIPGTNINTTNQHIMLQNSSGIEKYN
row,Structure (SMILES),inhibition
1,COc1cccc(/C=N/Nc2ccc(Cl)nn2)c1,-0.67% (inactive)
2,CC1(C)CC(=O)C/C(=N\NC(=O)c2cccs2)C1,1.45% (inactive)
3,CC1CCCCC1NC(=O)COC(=O)Cc1ccc(Br)cc1 (stereo not drawn),23.6% (inactive)
4,CC1=NNC(=O)C1CCC(=O)N/N=C(\C)c1ccc(Cl)cc1 (stereo not drawn),3.21% (inactive)
5,Cc1ccc(C(=O)NC23CC4CC(CC(C4)C2)C3)c(Cl)c1,5.48% (inactive)
6,CC(C)(C)OC(=O)C[C@H]1C/C=C\C[C@@H](CC(=O)N[C@H](CO)Cc2ccccc2)C(=O)NC[C@@H](c2ccccc2)OC1=O,1.87% (inactive)
7,Cc1ccsc1/C=N/Nc1ccc(Cl)nn1,8.65% (inactive)
8,Cc1cccc(C)c1Nc1nnc(SCC(=O)NCCCN2CCCC2=O)s1,1.62% (inactive)
9,Cn1c(=O)c2c(ncn2CC(=O)N/N=C/c2cn[nH]c2-c2ccc(F)cc2)n(C)c1=O,1.61% (inactive)
10,C=CCNC(=O)COC(=O)c1ccccc1C(=O)N(C)C1CCCCC1,-0.67% (inactive)
11,O=C(Cn1cc(C(F)(F)F)ccc1=O)Nc1ccc2c(c1)OCCO2,0.39% (inactive)
12,CCc1cccc(C)c1NC(=O)COC(=O)CC1CCCC1,31.2% (active)
13,COc1ccc(-n2cc(-c3ccccc3)c3c(=S)nc[nH]c32)cc1,16.5% (inactive)
14,Cc1nn(C(C)C(=O)N2CCOCC2)c(=O)c2nn(-c3ccccc3)c(C)c12 (stereo not drawn),-0.47% (inactive)
15,Cc1cc(/C=C(/C#N)C(=O)Nc2ccc(Cl)cc2)c(C)n1-c1cccnc1,0.95% (inactive)
16,CCOc1cc(C(=O)N2CCc3cc(OC)c(OC)cc3C2)ccc1OC(F)F,11% (inactive)
17,O=C(Nc1ccc(Br)cc1)c1cc(S(=O)(=O)Nc2ccccn2)ccc1Cl,4.67% (inactive)
18,COc1ccc(CC(=O)Nc2nc(-c3ccc(F)c(F)c3)cs2)cc1OC,-1.93% (inactive)
19,COc1ccc(COC(=O)NC(C(=O)O)c2ccccc2)cc1 (stereo not drawn),-0.13% (inactive)
20,N[C@@H](Cc1ccccc1)C(=O)N1CCC(C(=O)NCC(=O)Nc2ccc(F)cc2)CC1,2.49% (inactive)

row,Structure (SMILES),inhibition
1,Cc1coc2c(O)cc3c(c12)OC1(N2CCCCC2)C(=O)NCCCC31 (stereo not drawn),27.6% (active)
2,CCN(CC)C(=O)[C@H]1CC(CC(=O)NCc2ccco2)C(=O)N2CCc3c([nH]c4ccccc34)[C@]12C (stereo partly drawn),-0.35% (inactive)
3,CC(C)c1ccc(Nc2nnc(SCC(=O)c3nnc(-c4ccccc4)o3)s2)cc1,30.8% (active)
4,CC(C)(C)NC(=O)NC(=O)COC(=O)C1(C)CC1(Cl)Cl (stereo not drawn),4.74% (inactive)
5,Cn1cccc1/C=N/NC(=O)c1ccc(OC(F)(F)C(F)F)cc1,6.18% (inactive)
6,CCOC(=O)c1c(-c2ccccc2)oc2cc(Br)c(O)c(C=O)c12,30.1% (active)
7,COc1cccc(CNC(=O)CCC2CCCN(C(=O)c3ccc(F)c(Cl)c3)C2)c1 (stereo not drawn),42.8% (active)
8,Cn1c(=O)c(C(=O)Nc2ncccn2)c(O)c2ccccc21,1.18% (inactive)
9,Cc1ccccc1CS(=O)(=O)CC1(O)CCN(C(=O)c2cccc(C(F)(F)F)c2)CC1,-7.07% (inactive)
10,COc1ccccc1C(=O)NC(=S)Nc1ccccc1N1CCCCC1,5.28% (inactive)
11,O=C(N/N=C/c1cccnc1)c1ccc(NC(=O)c2ccc(F)cc2)cc1,-2.91% (inactive)
12,COCC(C)NC(=O)c1ccc(Cl)c(Cl)c1 (stereo not drawn),4.84% (inactive)
13,C=CCn1cnc2scc(-c3ccccc3)c2c1=O,0.46% (inactive)
14,CC1c2nc3ccccc3n2C(CC(=O)NCCCN2CCOCC2)C(=O)N1Cc1ccccc1 (stereo not drawn),3.44% (inactive)
15,c1ccc(CSc2nnc(-c3ccco3)c(-c3ccco3)n2)cc1,62% (active)
16,CCC1CCCCN1C(=S)NC(=O)c1ccco1 (stereo not drawn),-4.39% (inactive)
17,Cc1cc(S(=O)(=O)Nc2ccc(C(=O)NCC(c3ccco3)N3CCCC3)cc2)ccc1F (stereo not drawn),-0.43% (inactive)
18,COc1ccc(S(=O)(=O)NCc2cccnc2)cc1NC(=O)c1ccc(C)cc1,0.8% (inactive)
19,O=C(CSc1ncnc2sccc12)NC1CCS(=O)(=O)C1 (stereo not drawn),4.85% (inactive)
20,CSC1=NC2(C)CCCCC2C12C=CC(=O)C=C2 (stereo not drawn),5.48% (inactive)

row,Structure (SMILES),inhibition
1,N#CC1=C(N)Oc2c(sc3ccccc23)C1c1ccco1 (stereo not drawn),26.5% (active)
2,O=C(COC(=O)Cc1ccc([N+](=O)[O-])cc1)NC1CCCCCC1,12.4% (inactive)
3,Cc1cc(C)cc(OCC(=O)OCC(=O)NC2CCCC2)c1,21.4% (inactive)
4,Cc1ccc2cc(/C=N/Nc3ccc(C(=O)O)cc3)c(Cl)nc2c1,34% (active)
5,COc1ccc(OCC(=O)OCCN(C)C)cc1,0.82% (inactive)
6,Clc1ccccc1CSc1nnc(-c2ccco2)c(-c2ccco2)n1,74.6% (active)
7,COc1ccccc1C(=O)Nc1ccnn1C1CCN(C(=O)C(C)(C)C)CC1,-0.55% (inactive)
8,COCCN1C(=O)C(=O)/C(=C(/O)c2ccc(S(=O)(=O)N3CCCCC3)cc2)C1c1ccc(OC)c(OC)c1 (stereo not drawn),-2.4% (inactive)
9,CC(=O)Nc1ccc(S(=O)(=O)Nc2ccc(N3CCCCC3)cc2)cc1,27.6% (active)
10,CC1CCC(NC(=O)C2c3ccccc3C(=O)N2Cc2ccc3c(c2)OCO3)CC1 (stereo not drawn),-0.02% (inactive)
11,COC(=O)CCCC1=CC2=CC(=O)C(C)(OC(=O)c3cccs3)C(=O)C2=CN1CC(C)C (stereo not drawn),5.09% (inactive)
12,CCCCCCSc1ccc([C@@H]2[C@@H]3C(=O)N(CC)C(=O)[C@@H]3[C@]3(C(=O)OC)CCCCN23)cc1OC,26.9% (active)
13,O=C(Nc1ccc(OC(F)(F)F)cc1)c1ccc2c(c1)no[n+]2[O-],25.4% (active)
14,O=C1CCC([N+](=O)[O-])C(c2ccccc2Br)N1 (stereo not drawn),2.25% (inactive)
15,Cc1ccc(C(=O)N/C(=C\c2ccco2)C(=O)NC2CCS(=O)(=O)C2)cc1 (stereo not drawn),-1.45% (inactive)
16,COc1ccc(-n2cnnc2SCC(=O)Nc2cccc(S(N)(=O)=O)c2)cc1,3.84% (inactive)
17,Cc1ccccc1CN1C[C@@H]2C[C@@H](c3cn(C)nc3-c3ccccc3)N3CCC[C@@]23C1=O,8.05% (inactive)
18,CC(=O)c1sc2nc(SCC(=O)N3CCCCC3)[nH]c(=O)c2c1C,13.1% (inactive)
